# Source: PubChem BioAssay
# Biological target: E3 ubiquitin-protein ligase XIAP (Homo sapiens) (UniProt P98170)
# Test: small molecules binding XIAP protein – biophysical, small-molecule microarray, fluorescence 635 nm, primary screen (AID 1181);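 note: score merges 667 nm emission and signal to noise over triplicate slides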
# Details: higher = more signal
# Chain of E3 ubiquitin-protein ligase XIAP (Homo sapiens) (P98170 whole entry, looked up): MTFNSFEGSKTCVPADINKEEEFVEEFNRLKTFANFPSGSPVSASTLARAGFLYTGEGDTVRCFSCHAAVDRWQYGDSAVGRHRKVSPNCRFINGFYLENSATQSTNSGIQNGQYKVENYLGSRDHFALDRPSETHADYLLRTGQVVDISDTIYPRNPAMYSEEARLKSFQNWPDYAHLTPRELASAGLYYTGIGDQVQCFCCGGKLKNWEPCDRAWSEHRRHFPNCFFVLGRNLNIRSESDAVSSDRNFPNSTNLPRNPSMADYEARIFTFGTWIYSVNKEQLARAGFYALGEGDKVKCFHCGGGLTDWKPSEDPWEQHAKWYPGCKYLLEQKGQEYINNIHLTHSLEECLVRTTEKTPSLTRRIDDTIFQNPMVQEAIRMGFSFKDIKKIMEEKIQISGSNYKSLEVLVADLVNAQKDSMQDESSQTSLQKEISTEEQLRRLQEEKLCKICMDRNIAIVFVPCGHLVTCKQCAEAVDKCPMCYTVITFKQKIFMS
row,SMILES,composite z-score
1,Cc1ccc(S[C@]2(C(=O)O)CC(=O)N(Cc3cc(C(F)(F)F)cc(C(F)(F)F)c3)[C@@H]2c2ccc(CO)cc2)cc1,-0.053
2,CC(C)Cc1ccc(CN2CC[C@@H](NC(=O)Nc3ccccc3)C2)cc1,-0.209
3,C=CC1c2cc(O)c(OC)cc2CCN1Cc1cc2c(cc1Br)OCO2 (stereo not given),-0.0525
4,O=C1O[C@H](c2ccccc2)[C@H](c2ccccc2)N2[C@H]1[C@@H](C(=O)N1CCN(c3ncccn3)CC1)[C@]1(C(=O)Nc3ccc(C#CC4(O)CCCCCC4)cc31)[C@H]2c1ccc(OCCO)cc1,0.258
5,COC(=O)C(CC#Cc1ccc2c(c1)[C@]1(C(=O)N2)[C@H](c2ccccc2OCCO)N2[C@H](c3ccccc3)[C@H](c3ccccc3)OC(=O)[C@H]2[C@@H]1C(=O)NC[C@H](O)c1ccccc1)C(=O)OC,0.279
6,Cc1ccccc1C(O)C1C=CC2C(=O)N(C)C(=O)C2N1N(c1ccccc1)c1ccccc1 (stereo not given),0.396
7,CCC[C@@H]1C[C@@]1(CCC)[C@@H](NC(=O)OCc1ccccc1)c1ccc(-c2ccccc2)cc1,-0.0669
8,CN(C)C(=O)C1N=C(c2ccc(OCCCO)cc2)N(c2ccccc2)O1 (stereo not given),-0.181
9,O=C1O[C@H](c2ccccc2)[C@H](c2ccccc2)N2[C@H]1[C@@H](C(=O)O)[C@]1(C(=O)Nc3ccc(C#CC4=CCCCC4)cc31)[C@H]2c1ccc(O)cc1,0.0938
10,C=CCOC(=O)[C@H]1[C@@H]2C(=O)O[C@@H](c3ccccc3)[C@@H](c3ccccc3)N2[C@@H](c2ccc(OCCOC(=O)[C@H]3C[C@H]4C(=O)N[C@@H](CCCCNC(C)=O)C(=O)N4[C@H]3c3ccc(O)cc3)cc2)[C@]12C(=O)Nc1ccccc12,0.0013
